From ChEMBL document CHEMBL1961873, “Compounds: GSK PKIS; Assays: Nanosyn kinase panel” (2012) come the findings set out here.

Chain of Fibroblast growth factor receptor 3 (Homo sapiens) (P22607 23-806 limits assumed): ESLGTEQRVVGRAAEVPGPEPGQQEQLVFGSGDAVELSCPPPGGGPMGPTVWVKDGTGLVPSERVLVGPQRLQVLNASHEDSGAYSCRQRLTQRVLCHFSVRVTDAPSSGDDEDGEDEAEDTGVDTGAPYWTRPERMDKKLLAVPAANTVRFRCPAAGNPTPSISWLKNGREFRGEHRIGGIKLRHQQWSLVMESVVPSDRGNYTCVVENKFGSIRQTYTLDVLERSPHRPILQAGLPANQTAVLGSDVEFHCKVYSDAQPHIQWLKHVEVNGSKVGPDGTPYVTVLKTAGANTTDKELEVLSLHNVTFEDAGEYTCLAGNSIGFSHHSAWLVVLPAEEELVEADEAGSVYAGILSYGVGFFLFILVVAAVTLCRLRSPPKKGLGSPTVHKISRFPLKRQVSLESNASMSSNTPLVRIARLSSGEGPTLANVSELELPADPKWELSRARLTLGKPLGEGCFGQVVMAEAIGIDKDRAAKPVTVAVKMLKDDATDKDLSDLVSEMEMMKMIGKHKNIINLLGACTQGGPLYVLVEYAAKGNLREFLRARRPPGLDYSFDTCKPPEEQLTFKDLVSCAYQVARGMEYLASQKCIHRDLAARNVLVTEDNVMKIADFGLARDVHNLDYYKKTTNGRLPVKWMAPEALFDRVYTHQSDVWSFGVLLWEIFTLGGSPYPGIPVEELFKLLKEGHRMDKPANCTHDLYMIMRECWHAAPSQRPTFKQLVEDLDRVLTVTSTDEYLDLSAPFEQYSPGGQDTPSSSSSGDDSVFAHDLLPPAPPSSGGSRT

The first assay has as its target Fibroblast growth factor receptor 3 (Homo sapiens) (UniProt P22607). As to conditions: at 0.1 µM.
In general, inhibition refers to the relative decrease from the control value, in per cent. `NS(=O)(=O)c1cccc(-c2cc3ccncc3cc2OCc2ccccc2)c1`: the inhibition worked out at 8.37%.
`COc1cc2ncnc(Nc3ccc4c(cnn4Cc4ccccc4)c3)c2cc1OC`: the inhibition came to 3.3%.
Still for that read-out and setting: the same measure for `Cc1ccc2c(c1)/C(=N/Nc1ccc(S(N)(=O)=O)cc1)C(=O)N2`: 4.04%; for `FC(F)(F)c1ccc(-c2nn3ncccc3c2-c2ccnc(Nc3ccc4c(c3)OCCO4)n2)cc1`: 6.49%; for `CCCN1CCCC(c2ccc(Nc3nc(Nc4cc(F)ccc4C(N)=O)c4cc[nH]c4n3)c(OC)c2)C1` (configuration not stated): 5.86%.
The same measure, in the same setting: the same measure for `COc1cccc(-n2ncc3c(N/N=C/c4ccc(C)cc4)ncnc32)c1`: 9.56%; for `[O-][S+]1CCN(Cc2ccc(-c3ccc4ncnc(Nc5ccc(OCc6ccccc6)c(Cl)c5)c4c3)o2)CC1`: -0.22%.
On the same count and under the same terms, with `Cc1cc(Cl)cc2c1NC(=O)C2=NNc1ccc(S(N)(=O)=O)cc1` the figure was 1.47%; with `COc1ccc(-c2nn3ncccc3c2-c2ccnc(Nc3cccc(C(F)(F)F)c3)n2)cc1`, 2.6%; with `N#Cc1cccc(Nc2nccc(-c3cnn4ncccc34)n2)c1`, 9.72%.
With `Cc1ccc2c(-c3ccnc(Nc4cccc(C(F)(F)F)c4)n3)c(-c3ccccc3)nn2n1`, the inhibition was found to be 7.84%.
Same read-out and setting: with `Cc1ccc(O)cc1Nc1ccnc2ccc(S(C)(=O)=O)cc12` the figure was 6.01%; with `Cc1ccc(Nc2ccnc(Nc3cccc(C(N)=O)c3)n2)cc1O`, 3.55%.
Same read-out and setting: the same measure for `O=C1Nc2ccc(-c3cccnc3)cc2C1=Cc1cc(Br)c(O)c(Br)c1`: 9.43%; for `COC(=O)Nc1nc2cc(Oc3ccc(NC(=O)Nc4cccc(Br)c4)cc3)ccc2[nH]1`: 4.36%; for `Cc1cc(O)cc(C)c1/C=C/c1cncc(C(=O)N(C)C)c1`: 3.74%.
Still for that read-out and setting: the same measure for `COc1ccc2ncnc(Nc3ccc(OCc4ccccc4)cc3)c2c1`: 1.63%; for `CS(=O)(=O)Nc1cccc(-c2ccc3c(NC(=O)C4CC4)n[nH]c3c2)c1`: 1.56%.
For `COc1cc2ncnc(Nc3ccc(C)c(O)c3)c2cc1OC`, the inhibition came to 6.03%.
Same read-out and setting: the same measure for `COc1cccc(-n2ncc3c(N/N=C/c4ccc(S(C)(=O)=O)cc4)ncnc32)c1`: 1.85%; for `Cc1nc(-c2ccccc2)n2nc(NCCCN3CCOCC3)ncc12`: 6.35%.
Still for that read-out and setting: with `Nc1nccc(C#Cc2cncnc2Nc2ccc(OCc3cccc(F)c3)c(Cl)c2)n1` the figure was 5.34%; with `N#Cc1c(NC(=O)c2ccccc2F)sc2c1CCCC2`, -2.94%; with `CC(C)c1ccc(Nc2nccc(-c3cnn4ncccc34)n2)cc1`, 7.5%.
Take `Cc1cc(-c2ccccn2)cc(C)c1/C=C/c1cncc(-c2nn[nH]n2)c1`: the inhibition stood at 5.34%.
Still for that read-out and setting: the same measure for `CN(c1ccc(NC(=O)Nc2ccc(OC(F)(F)F)cc2)cc1)c1ccnc(Nc2cccc(S(N)(=O)=O)c2)n1`: 3.87%; for `COc1cc(/C=N/Nc2ncnc3c2cnn3C(C)C)ccc1O`: 1.62%.
On the same count and under the same terms, with `NC(=O)c1cccc(Nc2nccc(Nc3cccc(F)c3)n2)c1` the figure was 4.22%; with `Nc1ccc(C#Cc2cncnc2Nc2ccc(OCc3cccc(F)c3)c(Cl)c2)cc1`, 3.12%.
Same read-out and setting: with `O=C(Nc1ccc(Oc2ccc3[nH]c(NC(=O)c4ccco4)nc3c2)cc1)Nc1cc(C(F)(F)F)ccc1F` the figure was -0.92%.
As for `CC(C)c1ccc2c(c1)NC(=O)/C2=N/Nc1ccc(S(N)(=O)=O)cc1`, the inhibition amounted to 1.14%.
On the same count and under the same terms, the same measure for `c1ccc(Cc2nc3ccc(Nc4ncnc5ccccc45)cc3[nH]2)cc1`: 4.51%; for `CCOc1nccc2c1nc(-c1nonc1N)n2CC`: 5%.

The target is the same in a further assay. As to conditions: at 1 µM.
As for `NS(=O)(=O)c1cccc(-c2cc3ccncc3cc2OCc2ccccc2)c1`, the inhibition was 13%.
On the same count and under the same terms, the same measure for `COc1cc2ncnc(Nc3ccc4c(cnn4Cc4ccccc4)c3)c2cc1OC`: 3.13%; for `Cc1ccc2c(c1)/C(=N/Nc1ccc(S(N)(=O)=O)cc1)C(=O)N2`: 26.5%.
Still for that read-out and setting: the same measure for `FC(F)(F)c1ccc(-c2nn3ncccc3c2-c2ccnc(Nc3ccc4c(c3)OCCO4)n2)cc1`: 6.94%.
The same measure, in the same setting: with `CCCN1CCCC(c2ccc(Nc3nc(Nc4cc(F)ccc4C(N)=O)c4cc[nH]c4n3)c(OC)c2)C1` (configuration not stated) the figure was 4.56%; with `COc1cccc(-n2ncc3c(N/N=C/c4ccc(C)cc4)ncnc32)c1`, 6.72%; with `[O-][S+]1CCN(Cc2ccc(-c3ccc4ncnc(Nc5ccc(OCc6ccccc6)c(Cl)c5)c4c3)o2)CC1`, 3.23%.
In the case of `Cc1cc(Cl)cc2c1NC(=O)C2=NNc1ccc(S(N)(=O)=O)cc1`, the inhibition was found to be 0.97%.
The same measure, in the same setting: the same measure for `COc1ccc(-c2nn3ncccc3c2-c2ccnc(Nc3cccc(C(F)(F)F)c3)n2)cc1`: 4.58%; for `N#Cc1cccc(Nc2nccc(-c3cnn4ncccc34)n2)c1`: 17.2%; for `Cc1ccc2c(-c3ccnc(Nc4cccc(C(F)(F)F)c4)n3)c(-c3ccccc3)nn2n1`: 6.97%.
`Cc1ccc(O)cc1Nc1ccnc2ccc(S(C)(=O)=O)cc12`: the inhibition came to 11%.
On the same count and under the same terms, the same measure for `Cc1ccc(Nc2ccnc(Nc3cccc(C(N)=O)c3)n2)cc1O`: 18.4%; for `O=C1Nc2ccc(-c3cccnc3)cc2C1=Cc1cc(Br)c(O)c(Br)c1`: 8.18%; for `COC(=O)Nc1nc2cc(Oc3ccc(NC(=O)Nc4cccc(Br)c4)cc3)ccc2[nH]1`: 2.66%.
For the compound `Cc1cc(O)cc(C)c1/C=C/c1cncc(C(=O)N(C)C)c1`, the inhibition is 3.19%.
On the same count and under the same terms, the same measure for `COc1ccc2ncnc(Nc3ccc(OCc4ccccc4)cc3)c2c1`: 2.3%; for `CS(=O)(=O)Nc1cccc(-c2ccc3c(NC(=O)C4CC4)n[nH]c3c2)c1`: 2.41%.
On to `COc1cc2ncnc(Nc3ccc(C)c(O)c3)c2cc1OC`, for which the inhibition was 10.2%.
Still for that read-out and setting: with `COc1cccc(-n2ncc3c(N/N=C/c4ccc(S(C)(=O)=O)cc4)ncnc32)c1` the figure was 4.08%.
On the same count and under the same terms, with `Cc1nc(-c2ccccc2)n2nc(NCCCN3CCOCC3)ncc12` the figure was 4.45%; with `Nc1nccc(C#Cc2cncnc2Nc2ccc(OCc3cccc(F)c3)c(Cl)c2)n1`, 5.62%.
`N#Cc1c(NC(=O)c2ccccc2F)sc2c1CCCC2`: the inhibition was -1.6%.
Consider `CC(C)c1ccc(Nc2nccc(-c3cnn4ncccc34)n2)cc1`, for which the inhibition came to 6.25%.
The same measure, in the same setting: the same measure for `NS(=O)(=O)c1ccc(NC=C2C(=O)Nc3ccc4ncsc4c32)cc1`: 65%.
On the same count and under the same terms, the same measure for `Cc1cc(-c2ccccn2)cc(C)c1/C=C/c1cncc(-c2nn[nH]n2)c1`: 4.82%; for `CN(c1ccc(NC(=O)Nc2ccc(OC(F)(F)F)cc2)cc1)c1ccnc(Nc2cccc(S(N)(=O)=O)c2)n1`: 23.3%; for `COc1cc(/C=N/Nc2ncnc3c2cnn3C(C)C)ccc1O`: 7.76%.
The same measure, in the same setting: with `NC(=O)c1cccc(Nc2nccc(Nc3cccc(F)c3)n2)c1` the figure was 9.81%; with `Nc1ccc(C#Cc2cncnc2Nc2ccc(OCc3cccc(F)c3)c(Cl)c2)cc1`, 4.49%; with `O=C(Nc1ccc(Oc2ccc3[nH]c(NC(=O)c4ccco4)nc3c2)cc1)Nc1cc(C(F)(F)F)ccc1F`, 7.51%.
For the compound `CC(C)c1ccc2c(c1)NC(=O)/C2=N/Nc1ccc(S(N)(=O)=O)cc1`, the inhibition came to 3.91%.
In the case of `c1ccc(Cc2nc3ccc(Nc4ncnc5ccccc45)cc3[nH]2)cc1`, the inhibition was 5.34%.
For the compound `CCOc1nccc2c1nc(-c1nonc1N)n2CC`, the inhibition came out at 10.9%.
